# In the supplement of paper PMC8728848:
# Many of the other results were omitted from the sample, so the strongest signals are more common in it than they were.
# B1: Apa (Mycobacterium tuberculosis), Rv1860 (protein)
# chain: MHQVDPNLTRRKGRLAALAIAAMASASLVTVAVPATANADPEPAPPVPTTAASPPSTAAAPPAPATPVAPPPPAAANTPNAQPGDPNAAPPPADPNAPPPPVIAPNAPQPVRIDNPVGGFSFALPAGWVESDAAHFDYGSALLSKTTGDPPFPGQPPPVANDTRIVLGRLDQKLYASAEATDSKAAARLGSDMGEFYMPYPGTRINQETVSLDANGVSGSASYYEVKFSDPSKPNGQIWTGVIGSPAANAPDAGPPQRWFVVWLGTANNPVDKGAAKALAESIRPLVAPPPAPAPAPAEPAPAPAPAGEVAPTPTTPTPQRTLPA
# What was measured:
# Experiment in all cases: glycan array binding signal (z-score within array); higher = stronger binding
# Settings in all cases: glycan notation: IUPAC condensed, linker removed
# [1] = biological target: Fuc(a1-2)Gal(b1-3)GalNAc(a1-3)[Fuc(a1-2)]Gal(b1-4)Glc
# Method in brief: (§1)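 Glycan array data were curated from 3228 arrays in the Consortium for Functional Glycomics database and kept only where the protein sequence was available. Glycan names were converted to IUPAC-condensed notation, and columns mapping to the same glycan were averaged. The binding signal is a within-array Z-score, averaged across arrays of the same protein sequence at different concentrations or buffers and across linkers. Negative Z-scores can be read as non-binding.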
# [2] = biological target: Fuc(a1-2)Gal(b1-3)GalNAc(b1-3)Gal
# Method in brief: as §1
# Fuc(a1-2)Gal(b1-4)Glc6S = biological target: Fuc(a1-2)Gal(b1-4)Glc6S
# Method in brief: as §1
# [3] = biological target: Fuc(a1-2)Gal6S(b1-3)GlcNAc6S
# Method in brief: as §1
# [4] = biological target: Fuc(a1-2)Gal6S(b1-4)Glc6S
# Method in brief: as §1
# [5] = biological target: Fuc(a1-2)[Gal(a1-3)]Gal(b1-3)GlcNAc(b1-2)Man(a1-3)[Fuc(a1-2)[Gal(a1-3)]Gal(b1-3)GlcNAc(b1-2)Man(a1-6)]Man(b1-4)GlcNAc(b1-4)[Fuc(a1-6)]GlcNAc
# Method in brief: as §1
# [6] = biological target: Fuc(a1-2)[Gal(a1-3)]Gal(b1-4)[Fuc(a1-3)]Glc
# Method in brief: as §1
# [7] = biological target: Fuc(a1-2)[Gal(a1-3)]Gal(b1-4)[Fuc(a1-3)]GlcNAc
# Method in brief: as §1
# [8] = biological target: Fuc(a1-2)[GalNAc(a1-3)]Gal(b1-3)GalNAc(a1-3)[Fuc(a1-2)]Gal(b1-4)GlcNAc
# Method in brief: as §1
# [9] = biological target: Fuc(a1-2)[GalNAc(a1-3)]Gal(b1-3)GalNAc(b1-3)Gal(a1-4)Gal(b1-4)Glc
# Method in brief: as §1
# [10] = biological target: Fuc(a1-2)[GalNAc(a1-3)]Gal(b1-4)GlcNAc
# Method in brief: as §1
# [11] = biological target: Fuc(a1-3)[Gal(b1-4)]Glc6S
# Method in brief: as §1
# [12] = biological target: Fuc(a1-3)[Gal(b1-4)]GlcNAc(b1-3)Gal(b1-4)[Fuc(a1-3)]GlcNAc
# Method in brief: as §1
# [13] = biological target: Fuc(a1-3)[Gal(b1-4)]GlcNAc6S
# Method in brief: as §1
# Fuc(a1-4)GlcNAc = biological target: Fuc(a1-4)GlcNAc
# Method in brief: as §1
# Gal(b1-3)GlcNAc(b1-2)Man = biological target: Gal(b1-3)GlcNAc(b1-2)Man
# Method in brief: as §1
# [14] = biological target: Gal(b1-3)GlcNAc(b1-2)Man(a1-3)[Gal(b1-3)GlcNAc(b1-2)Man(a1-6)]Man(b1-4)GlcNAc(b1-4)GlcNAc
# Method in brief: as §1
# [15] = biological target: Gal(b1-3)GlcNAc(b1-3)Gal(b1-3)GlcNAc
# Method in brief: as §1
# Gal(b1-3)GlcNAc6S = biological target: Gal(b1-3)GlcNAc6S
# Method in brief: as §1
# [16] = biological target: Gal(b1-4)GalNAc(b1-3)[Fuc(a1-2)]Gal(b1-4)GlcNAc
# Method in brief: as §1
# [17] = biological target: Gal(b1-4)GlcNAc(a1-6)Gal(b1-4)GlcNAc
# Method in brief: as §1
# [18] = biological target: Gal(b1-4)GlcNAc(b1-2)Man(a1-3)[Gal(b1-4)GlcNAc(b1-2)Man(a1-6)]Man(b1-4)GlcNAc(b1-4)[Fuc(a1-6)]GlcNAc
# Method in brief: as §1
# [19] = biological target: Gal(b1-4)GlcNAc(b1-2)[Gal(b1-4)GlcNAc(b1-4)]Man(a1-3)[GlcNAc(b1-4)][Gal(b1-4)GlcNAc(b1-2)[Gal(b1-4)GlcNAc(b1-6)]Man(a1-6)]Man(b1-4)GlcNAc(b1-4)GlcNAc
# Method in brief: as §1
# [20] = biological target: Gal(b1-4)GlcNAc(b1-3)Gal(b1-3)GlcNAc
# Method in brief: as §1
# [21] = biological target: Gal(b1-4)GlcNAc(b1-3)Gal(b1-4)GlcNAc
# Method in brief: as §1
# Gal(b1-4)GlcNAc6P = biological target: Gal(b1-4)GlcNAc6P
# Method in brief: as §1
# [22] = biological target: GalNAc(b1-4)GlcNAc(b1-2)Man
# Method in brief: as §1
# GalNAc(b1-4)GlcNAc6S = biological target: GalNAc(b1-4)GlcNAc6S
# Method in brief: as §1
# GalNAc6S(b1-4)GlcNAc = biological target: GalNAc6S(b1-4)GlcNAc
# Method in brief: as §1
# Glc(b1-4)Glc = biological target: Glc(b1-4)Glc
# Method in brief: as §1
# Glc(b1-6)Glc = biological target: Glc(b1-6)Glc
# Method in brief: as §1
# [23] = biological target: GlcNAc(b1-2)Man(a1-3)[GlcNAc(b1-4)][GlcNAc(b1-2)Man(a1-6)]Man(b1-4)GlcNAc(b1-4)[Fuc(a1-6)]GlcNAc
# Method in brief: as §1
# [24] = biological target: GlcNAc(b1-2)[GlcNAc(b1-4)]Man(a1-3)[GlcNAc(b1-2)Man(a1-6)]Man(b1-4)GlcNAc(b1-4)GlcNAc
# Method in brief: as §1
# [25] = biological target: GlcNAc(b1-2)[GlcNAc(b1-4)]Man(a1-3)[GlcNAc(b1-4)][GlcNAc(b1-2)[GlcNAc(b1-6)]Man(a1-6)]Man(b1-4)GlcNAc(b1-4)[Fuc(a1-6)]GlcNAc
# Method in brief: as §1
# [26] = biological target: GlcNAc(b1-3)Gal(b1-4)GlcNAc(b1-3)[GlcNAc(b1-3)Gal(b1-4)GlcNAc(b1-3)]GalNAc
# Method in brief: as §1
# [27] = biological target: GlcNAc(b1-3)[GlcNAc(b1-6)]GalNAc
# Method in brief: as §1
# [28] = biological target: GlcNAc(b1-6)Gal(b1-4)GlcNAc
# Method in brief: as §1
# GlcNAc(b1-6)GalNAc = biological target: GlcNAc(b1-6)GalNAc
# Method in brief: as §1
# [29] = biological target: Man(a1-2)Man(a1-6)[Man(a1-3)]Man(a1-6)[Man(a1-2)Man(a1-2)Man(a1-3)]Man
# Method in brief: as §1
# Man(a1-6)Man = biological target: Man(a1-6)Man
# Method in brief: as §1
# MurNAc(b1-4)GlcNAc = biological target: MurNAc(b1-4)GlcNAc
# Method in brief: as §1
# [30] = biological target: Neu5Ac(a2-3)Gal(b1-3)[GlcNAc(b1-6)]GalNAc
# Method in brief: as §1
# [31] = biological target: Neu5Ac(a2-3)Gal(b1-4)GlcNAc(b1-2)Man(a1-3)[Neu5Ac(a2-3)Gal(b1-4)GlcNAc(b1-2)Man(a1-6)]Man(b1-4)GlcNAc(b1-4)GlcNAc
# Method in brief: as §1
# [32] = biological target: Neu5Ac(a2-3)Gal(b1-4)GlcNAc(b1-2)Man(a1-3)[Neu5Ac(a2-3)Gal(b1-4)GlcNAc(b1-2)Man(a1-6)]Man(b1-4)GlcNAc(b1-4)[Fuc(a1-6)]GlcNAc
# Method in brief: as §1
# [33] = biological target: Neu5Ac(a2-3)Gal(b1-4)GlcNAc(b1-2)Man(a1-3)[Neu5Ac(a2-6)Gal(b1-4)GlcNAc(b1-2)Man(a1-6)]Man(b1-4)GlcNAc(b1-4)GlcNAc
# Method in brief: as §1
# [34] = biological target: Neu5Ac(a2-3)Gal(b1-4)[Fuc(a1-3)]GlcNAc(b1-6)[Neu5Ac(a2-3)Gal(b1-3)]GalNAc
# Method in brief: as §1
# [35] = biological target: Neu5Ac(a2-3)Gal6S(b1-4)GlcNAc
# Method in brief: as §1
# [36] = biological target: Neu5Ac(a2-3)Gal6S(b1-4)[Fuc(a1-3)]GlcNAc
# Method in brief: as §1
# [37] = biological target: Neu5Ac(a2-6)Gal(b1-4)GlcNAc(b1-2)Man(a1-3)[Neu5Ac(a2-3)Gal(b1-4)GlcNAc(b1-2)Man(a1-6)]Man(b1-4)GlcNAc(b1-4)GlcNAc
# Method in brief: as §1
# [38] = biological target: Neu5Ac(a2-6)Gal(b1-4)GlcNAc(b1-3)Gal(b1-4)GlcNAc(b1-6)[Gal(b1-3)]GalNAc
# Method in brief: as §1
# Neu5Ac(b2-6)GalNAc = biological target: Neu5Ac(b2-6)GalNAc
# Method in brief: as §1
# Neu5Gc(a2-3)Gal(b1-4)Glc = biological target: Neu5Gc(a2-3)Gal(b1-4)Glc
# Method in brief: as §1
binder,measurement,setting,value
B1,glycan array binding signal (z-score),[1],2.08
same,glycan array binding signal (z-score),[2],4.21
same,glycan array binding signal (z-score),Fuc(a1-2)Gal(b1-4)Glc6S,-0.06
same,glycan array binding signal (z-score),[3],2.87
same,glycan array binding signal (z-score),[4],1.9
same,glycan array binding signal (z-score),[5],0.338
same,glycan array binding signal (z-score),[6],-0.318
same,glycan array binding signal (z-score),[7],0.273
same,glycan array binding signal (z-score),[8],14.3
same,glycan array binding signal (z-score),[9],5.64
same,glycan array binding signal (z-score),[10],-0.327
same,glycan array binding signal (z-score),[11],0.898
same,glycan array binding signal (z-score),[12],0.272
same,glycan array binding signal (z-score),[13],1.94
same,glycan array binding signal (z-score),Fuc(a1-4)GlcNAc,-0.036
same,glycan array binding signal (z-score),Gal(b1-3)GlcNAc(b1-2)Man,2.77
same,glycan array binding signal (z-score),[14],-0.376
same,glycan array binding signal (z-score),[15],-0.31
same,glycan array binding signal (z-score),Gal(b1-3)GlcNAc6S,-0.259
same,glycan array binding signal (z-score),[16],5.04
same,glycan array binding signal (z-score),[17],0.281
same,glycan array binding signal (z-score),[18],-0.333
same,glycan array binding signal (z-score),[19],0.024
same,glycan array binding signal (z-score),[20],-0.238
same,glycan array binding signal (z-score),[21],-0.271
same,glycan array binding signal (z-score),Gal(b1-4)GlcNAc6P,-0.455
same,glycan array binding signal (z-score),[22],-0.412
same,glycan array binding signal (z-score),GalNAc(b1-4)GlcNAc6S,-0.421
same,glycan array binding signal (z-score),GalNAc6S(b1-4)GlcNAc,2.78
same,glycan array binding signal (z-score),Glc(b1-4)Glc,2.25
same,glycan array binding signal (z-score),Glc(b1-6)Glc,-0.327
same,glycan array binding signal (z-score),[23],-0.607
same,glycan array binding signal (z-score),[24],-0.083
same,glycan array binding signal (z-score),[25],-0.482
same,glycan array binding signal (z-score),[26],0.26
same,glycan array binding signal (z-score),[27],-0.468
same,glycan array binding signal (z-score),[28],-0.453
same,glycan array binding signal (z-score),GlcNAc(b1-6)GalNAc,-0.174
same,glycan array binding signal (z-score),[29],0.102
same,glycan array binding signal (z-score),Man(a1-6)Man,-0.69
same,glycan array binding signal (z-score),MurNAc(b1-4)GlcNAc,-0.3
same,glycan array binding signal (z-score),[30],-0.268
same,glycan array binding signal (z-score),[31],-0.603
same,glycan array binding signal (z-score),[32],0.28
same,glycan array binding signal (z-score),[33],-0.452
same,glycan array binding signal (z-score),[34],0.026
same,glycan array binding signal (z-score),[35],-0.642
same,glycan array binding signal (z-score),[36],-0.633
same,glycan array binding signal (z-score),[37],-0.473
same,glycan array binding signal (z-score),[38],-0.533
same,glycan array binding signal (z-score),Neu5Ac(b2-6)GalNAc,-0.414
same,glycan array binding signal (z-score),Neu5Gc(a2-3)Gal(b1-4)Glc,-0.297
